Measured values as given in PubChem BioAssay AID1159580 (chemical genetic matrix, 2015).
“And” between values parts separate entries of the source, which are not always exact repeats. Identical values can stand only once. Out of some 5,500 compounds screened, about 2,000 (36%) were called active. Another 18% or so got no clear call; they are omitted. Cut-off read from the data, not from the text of the source: active = normalized growth mostly below about 0.91 (no sharp cut-off); inconclusive = no clear call, values can overlap the other calls; inactive = mostly above about 0.92. This is one part of the list.

Test: chemical genetic growth profiling, strain panel (AID 1159580);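 note: tested at 20 µM; growth read once vehicle control cultures reached saturation at 30 °C; 1 = growth at the plate median or of vehicle wells; lower values mean less growth of the strain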
Conditions: S. cerevisiae deletion strains, growth OD

Measured: normalized growth

COc1c2ccoc2cc2oc(C)cc(=O)c12
inactive: locus YAL021C, strain ccr4, hits give low values 1 | locus YAL026C, strain drs2, hits give low values 0.999 | locus YAL030W, strain snc1, hits give low values 0.987 | locus YBL061C, strain skt5, hits give low values 1 | locus YBR009C, strain hhf1, hits give low values 0.993 | locus YBR021W, strain FUR4, hits give low values 0.997 | locus YBR023C, strain chs3, hits give low values 0.991 | locus YBR171W, strain sec66, hits give low values 0.987 | locus YBR229C, strain ROT2, hits give low values 0.948 | locus YBR231C, strain swc5, hits give low values 0.99 | locus YBR279W, strain paf1, hits give low values 0.995 | locus YCL011C, strain gbp2, hits give low values 0.985 | locus YCL016C, strain dcc1, hits give low values 0.979 | locus YCL029C, strain bik1, hits give low values 0.98 | locus YCL069W, strain vba3, hits give low values 1.01 | locus YCR088W, strain abp1, hits give low values 0.99 | locus YDL005C, strain med2, hits give low values 1 | locus YDL035C, strain GPR1, hits give low values 0.972 | locus YDL040C, strain nat1, hits give low values 1 | locus YDL074C, strain BRE1, hits give low values 0.981 | locus YDL101C, strain DUN1, hits give low values 0.96 | locus YDL134C, strain PPH21, hits give low values 0.964 | locus YDL185W, strain tfp1, hits give low values 0.971 | locus YDL192W, strain arf1, hits give low values 0.945 | locus YDR001C, strain nth1, hits give low values 0.997 | locus YDR069C, strain doa4, hits give low values 1 | locus YDR101C, strain arx1, hits give low values 1.02 | locus YDR137W, strain rgp1, hits give low values 1 | locus YDR159W, strain sac3, hits give low values 1.02 | locus YDR162C, strain NBP2, hits give low values 0.905 | locus YDR195W, strain ref2 1.03 | locus YDR297W, strain sur2, hits give low values 1 | locus YDR318W, strain mcm21, hits give low values 0.945 | locus YDR334W, strain swr1, hits give low values 1 | locus YDR335W, strain msn5, hits give low values 1 | locus YDR388W, hits give low values 0.996 | locus YDR392W, strain spt3, hits give low values 0.961 | locus YDR502C, strain sam2, hits give low values 0.966 | locus YEL003W, strain gim4, hits give low values 1 | locus YEL037C, strain rad23, hits give low values 1 | locus YEL061C, strain CIN8 (second series), hits give low values 0.997 | locus YEL061C, strain CIN8, hits give low values 0.975 | locus YER015W, strain faa2, hits give low values 0.997 | locus YER016W, strain bim1, hits give low values 0.996 | locus YER110C, hits give low values 0.972 | locus YER111C, strain swi4, hits give low values 0.985 | locus YER155C, strain BEM2 (second series), hits give low values 0.999 | locus YER155C, strain BEM2, hits give low values 1 | locus YER167W, strain BCK2, hits give low values 0.98 | locus YFR010W, strain ubp6, hits give low values 0.985 | locus YGL078C, strain dbp3, hits give low values 0.999 | locus YGL086W, strain mad1, hits give low values 1.05 | locus YGL167C, strain pmr1, hits give low values 0.997 | locus YGL173C, strain kem1, hits give low values 0.984 | locus YGL227W, strain vid30, hits give low values 0.986 | locus YGL240W, strain doc1, hits give low values 1.01 | locus YGL248W, strain PDE1, hits give low values 0.928 | locus YGL253W, strain hxk2, hits give low values 0.988 | locus YGR078C, strain PAC10, hits give low values 0.922 | locus YGR135W, strain pre9, hits give low values 0.914 | locus YGR252W, strain gcn5, hits give low values 0.912 | locus YHR013C, strain ard1, hits give low values 0.993 | locus YHR027C, strain rpn1, hits give low values 0.995 | locus YHR030C, strain SLT2, hits give low values 0.987 and 1.04 | locus YHR079C, strain IRE1 (second series), hits give low values 1 | locus YHR079C, strain IRE1, hits give low values 1.04 | locus YHR094C, strain hxt1, hits give low values 0.978 | locus YHR129C, strain ARP1, hits give low values 0.981 | locus YHR142W, strain chs7, hits give low values 0.971 | locus YHR200W, strain rpn10, hits give low values 0.953 | locus YIL066C, strain RNR3, hits give low values 0.971 | locus YIL073C, strain SPO22, hits give low values 0.936 | locus YIL125W, strain kgd1, hits give low values 1 | locus YIR030C, strain dcg1, hits give low values 0.995 | locus YJL092W, strain hpr5, hits give low values 0.993 | locus YJL095W, strain BCK1 (second series), hits give low values 0.999 | locus YJL095W, strain BCK1, hits give low values 0.884 and 1.03 | locus YJL115W, strain asf1, hits give low values 1.01 | locus YJL129C, strain trk1, hits give low values 1.01 | locus YJL134W, strain LCB3, hits give low values 0.985 | locus YJL154C, strain vps35, hits give low values 1.01 | locus YJL164C, strain tpk1, hits give low values 0.989 | locus YJL166W, strain qcr8, hits give low values 0.984 | locus YJL168C, strain set2, hits give low values 1 | locus YJL187C, strain SWE1 (second series), hits give low values 0.947 | locus YJR043C, strain POL32, hits give low values 0.97 | locus YJR066W, strain TOR1, hits give low values 0.993 | locus YJR075W, strain HOC1, hits give low values 0.955
